Source: the supplement of paper PMC7156485
± gives the standard deviation of the averaged measurements.

Legend:
Settings in all cases: concentration: 10 µM; 24 h
[1] = tested on: HCC1569; assay: cell number relative to DMSO (% of DMSO); higher = more cells (less growth inhibition / toxicity)
How it was run: (§1)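 Cell number or H1.0 nuclear intensity appears as percent of the plate control, based on the median of replicates. Measurements came from HCC1569 and TDF cells exposed in triplicate to compounds at 10 µM for 24 h at 37 °C, then imaged in six fields per well at ×10. Positional effects were smoothed out of HCC1569 values.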

[2] = tested on: TDF; assay: as above
How it was run: as §1

[3] = tested on: TDF; assay: H1.0 immunofluorescence intensity relative to DMSO (% of DMSO); higher = stronger H1.0 induction, active = 120 or more
How it was run: as §1

[4] = tested on: HCC1569; assay: H1.0 immunofluorescence intensity relative to DMSO (% of DMSO); higher = stronger H1.0 induction, active = 140 or more
How it was run: as §1
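Wherever H1.0 immunofluorescence intensity relative to DMSO is given: TDF is a line of transformed human dermal fibroblasts of mesenchymal origin.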
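Wherever cell number relative to DMSO is given: TDF denotes transformed human dermal fibroblasts of mesenchymal origin.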

Structure (SMILES)	cell number [1]	cell number [2]	H1.0 immunofluorescence intensity [3]	H1.0 immunofluorescence intensity [4]
CCN(CC)C(=O)c1ccc(O)c(OC)c1 [Vanillic acid diethylamide]	101	103	94.3 (inactive)	99.6 (inactive)
NCC1OC(OC2C(CO)OC(OC3C(O)C(N)CC(N)C3OC3OC(CO)C(O)C(O)C3N)C2O)C(N)C(O)C1O.O=S(=O)(O)O (configuration not stated) [Paromomycin sulfate]	105	106	93.7 (inactive)	101 (inactive)
Cc1cccc(Nc2cc(Cl)nc(SCC(=O)O)n2)c1C	101	104	91.8 (inactive)	97.6 (inactive)
Br.Br.NC(N)=NCCSSCCN=C(N)N [Guanidinoethyl disulfide dihydrobromide]	100	108	96.5 (inactive)	98.8 (inactive)
O=c1oc2cc(O)ccc2c2oc3cc(O)ccc3c12 [Coumestrol]	99.9	91.8	97.6 (inactive)	94.6 (inactive)
CC(=O)C1(O)CCC2C3CCC4=CC(=O)CCC4(C)C3CCC21C (stereo not drawn) [17alpha-hydroxyprogesterone]	98.8	98.3	99 (inactive)	99.8 (inactive)
CCC=CCC=CCC=CCC=CC=CC(O)CCCC(=O)O (racemic)	106	94.7	103 (inactive)	99 (inactive)
CC1(C)CC=C(c2ccccc2)c2cc(/C=C/c3ccc(C(=O)O)cc3)ccc21	99.1	91.6	101 (inactive)	111 (inactive)
CCCCCCCCCCCCCCCCCCOP(=O)([O-])OC1CC[N+](C)(C)CC1 [1,1-dimethylpiperidinium-4-yl octadecyl phosphate]	103	96.6	98.2 (inactive)	103 (inactive)
Cl.O=C(O)C1CCCN(CCC=C(c2ccccc2)c2ccccc2)C1 (configuration not stated)	97.9	92.7	98.1 (inactive)	98.1 (inactive)
Cl.NCCc1ccc(O)c(O)c1 [Dopamine hydrochloride]	106	100	93.5 (inactive)	89.7 (inactive)
Oc1ccccc1O [Pyrocatechol]	73.6	87.2	93.7 (inactive)	117 (inactive)
COc1cc(CC2C(=O)OCC2Cc2ccc(OC)c(OC)c2)ccc1O (configuration not stated)	80.5	74.6	103 (inactive)	156 (active)
c1ccc(-c2cnc(Nc3ccc(OCCN4CCCC4)cc3)s2)cc1 [Flt-3 Inhibitor III]	80.3	74.2	97.1 (inactive)	150 (active)
COc1ccc(S(=O)(=O)Nc2nc(-c3cccc([N+](=O)[O-])c3)cs2)cc1OC	102	92.4	102 (inactive)	97.7 (inactive)
CCCCCN(CCCCC)C(=O)C(CCC(=O)O)NC(=O)c1ccc(Cl)c(Cl)c1 (configuration not stated) [Lorglumide]	100	91.5	102 (inactive)	96.4 (inactive)
O=C1C(=O)C(c2ccc(O)c(O)c2)Oc2cc(O)cc(O)c21 (configuration not stated) [2-(3,4-dihydroxyphenyl)-3,5,7-trihydroxy-4H-chromen-4-one]	81.2	74.4	103 (inactive)	158 (active)
CC1=C(C)C(=O)C(C(CCCCCC(=O)O)c2ccccc2)=C(C)C1=O (configuration not stated) [Seratrodast]	107	104	99.3 (inactive)	82.5 (inactive)
COC(=O)C1=C(C)NC(C)=C([N+](=O)[O-])C1c1ccccc1C(F)(F)F (racemic)	99	103	92.2 (inactive)	98 (inactive)
CCN(c1nc(N)c(C(=O)N=C(N)N)nc1Cl)C(C)C [5-(N-Ethyl-N-isopropyl)amiloride]	103	95	97.2 (inactive)	91 (inactive)
Cc1[nH]c(=O)c(C#N)cc1-c1ccncc1 [Milrinone]	103 ± 3.6	108 ± 13	92.3 (inactive)	103 (inactive)
CCCCCC(O)C=CC1C(O)CC2OC(=CCCCC(=O)[O-])CC21.[Na+] (configuration not stated) [Prostaglandin I2 Na]	101	98.1	94.1 (inactive)	98.3 (inactive)
O=c1[nH]ccc2c(O)cccc12 [1,5-Isoquinolinediol]	100	97.2	87.9 (inactive)	91.6 (inactive)
